Screening data as filed in PubChem.
In the library only some 1.3% were active in any assay of this set; here they are far more common.
Vaccinia Venus: inhibitors of vaccinia virus (Venus reporter). Potency, µM (series often up to 36.5 µM), inactives show at the highest dose activity change, negative = inhibition, most hits filed as inhibitors. Vaccinia virus Venus reporter expression, fluorescence. hit rate 0.46% among 330,000; calls by dose curve; tested in A549 cells; also: % is scaled to controls: 0 for no effect and ±100 for the full control effect; nearly all actives have a fitted effect of over 30% in size
AmpC detergent: AmpC beta-lactamase inhibition with detergent present | AmpC hydrolysis of nitrocefin, absorbance 480 nm, 0.01% Triton | P00811 | Potency, µM (doses to about 114 µM), inactives show at the highest dose activity change, negative = inhibition, most hits filed as inhibitors | hit rate 0.041% among 370,000;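 also: 0% = no-compound wells and -100% = no-enzyme wells; nearly all actives have a fitted effect of over 25% in size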
Target sequence (P00811 whole entry, looked up): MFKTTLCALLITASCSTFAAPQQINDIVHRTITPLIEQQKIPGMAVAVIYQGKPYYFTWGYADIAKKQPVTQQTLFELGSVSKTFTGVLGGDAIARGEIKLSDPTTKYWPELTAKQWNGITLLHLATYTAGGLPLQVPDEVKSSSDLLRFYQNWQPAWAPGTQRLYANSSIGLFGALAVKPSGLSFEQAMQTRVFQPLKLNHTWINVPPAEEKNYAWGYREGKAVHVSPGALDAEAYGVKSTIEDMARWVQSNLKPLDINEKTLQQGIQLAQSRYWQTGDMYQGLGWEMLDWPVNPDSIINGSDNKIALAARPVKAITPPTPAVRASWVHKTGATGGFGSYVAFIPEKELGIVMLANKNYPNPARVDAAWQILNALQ
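AmpC (5.3 nM in the dispensed reagent) in 20 mM phosphate pH 7.0 with 0.01% (detergent screen) or 0.0001% Triton X-100 was preincubated with compounds for 15 min at room temperature. Nitrocefin was then added from an 800 uM solution, and hydrolysis was followed at 480 nm.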
SARS PLP yeast: blocks SARS-CoV papain-like protease in a yeast assay | S. cerevisiae expressing SARS-CoV PLpro, growth rescue | hit rate 0.19% among 330,000 | Potency, µM (doses to about 32.9 µM), for inactives: at the top dose activity, positive = growth rescue, actives largely listed as activators | AID 485353; calls by dose curve; also: 0% is about no effect; nearly all actives have a fitted effect of over 55% in size
Vaccinia mCherry: vaccinia inhibition (mCherry reporter). Vaccinia virus mCherry reporter infection, fluorescence. Potency, µM (titrated, usually from 36.5 µM), for the others: top-dose activity change, negative = inhibition, actives largely listed as inhibitors. hit rate 0.63% among 310,000; calls by dose curve; tested in A549 cells; also: % is scaled to controls: 0 for no effect and ±100 for the full control effect; nearly all actives have a fitted effect of over 35% in size
AmpC inh no detg: AmpC beta-lactamase inhibition without detergent. hit rate 0.52% among 330,000. Potency, µM (highest dose often 57.1 µM), for the others: top-dose activity change, negative = inhibition, actives largely listed as inhibitors. AmpC nitrocefin hydrolysis, absorbance 480 nm, 0.0001% Triton;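 also: plate controls were no compound for no effect and no enzyme for full effect; nearly all actives have a fitted effect of over 20% in size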
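AmpC (5.3 nM in the dispensed reagent) in 20 mM phosphate pH 7.0 with 0.01% (detergent screen) or 0.0001% Triton X-100 was preincubated with compounds for 15 min at room temperature. Nitrocefin was then added from an 800 uM solution, and hydrolysis was followed at 480 nm.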
* hit, by the source's call; i = inactive; ? = inconclusive; · = no result shown; [ ] = remark or other dose. Unless noted, calls follow the shape of the dose curve; as a rule, active = well fitted curve in the direction sought with a large enough effect; inconclusive = small, poorly fitted or top-dose-only effect, or another doubt; inactive = no such curve, though single readings can be large; an effect the other way counts as inactive or inconclusive. Potency is read from the fitted curve at half-maximal effect.

SMILES | Vaccinia Venus | AmpC detergent | SARS PLP yeast | Vaccinia mCherry | AmpC inh no detg
C/C(CC(=O)N1CCN(C=O)CC1)=N\NC(=O)c1cc2ccccc2cc1O | -3% | -4% | 14µM* | i | 36%
O=[N+]([O-])/C=C/c1cn(Cc2ccc(F)cc2)c2ccccc12 | -30% | ? | -30% | ? | 18µM*
Cc1ccc(S(=O)(=O)N2CCC(C(=O)Nc3ccccc3N3CCCCC3)CC2)cc1 | -1% | 32µM* | 2% | -18% | -19%
C#CCN(C[C@@H]1[C@@H](OC(=O)NCC2CCCCC2)[C@@H](OC(=O)NCC2CCCCC2)Cn2c(=O)ccc(=O)n21)S(=O)(=O)c1ccc(C)cc1 | 7.9µM* | · | · | ? | ·
O=C(CN1CCCCC1)Nc1cccc(-n2cnnn2)c1 | · | 1% | 0% | · | 0.14µM*
Oc1c(Cl)cc(Cl)cc1/C=N/NC(=S)NC1CC2C=CC1C2 (configuration not stated) | ? | -1% | -4% | ? | 8.9µM*
O=c1c2ccccc2nc(/C=C/c2cc(Br)ccc2O)n1CCCO | ? | 3% | -1% | 11µM* | 84%
COc1ccc(/C=C2/CSC/C(=C/c3ccc(OC)c(OC)c3)C2=O)cc1OC | ? | · | · | 2.5µM* | ·
O=c1nccc(N/N=C/c2ccccc2O)[nH]1 | ? | -5% | 1% | 1µM* | -17%
COc1ccc(-c2csc(NC(=O)CSc3ccc(Br)cc3)n2)c(OC)c1 | -12% | -1% | 8% | -6% | 35µM*
COc1ccc(CNC(=O)c2c(F)c(F)c(F)c(F)c2F)cc1 | ? | -5% | ? | 11µM* | -5%
CCCSc1nnc(NC(=O)Nc2ccc(C)cc2)s1 | -9% | -2% | 0% | i | -48%
C=CCn1c(SCC(=O)NC2CCCC2)nc2scc(-c3ccco3)c2c1=O | -10% | ? | 7% | -19% | 35µM*
CCN(CC)CCCNc1nc2ccccc2c2nc(-c3ccncc3)nn12 | 11µM* | 6% | 1% | ? | 25%
O=[N+]([O-])c1oc2ccc3ccccc3c2c1CCO | 10µM* | · | · | ? | ·
N/C(=N\c1nc2ccccc2o1)NC(=O)/C=C/c1ccccc1 | 5% | -4% | -1% | -24% | 5µM*
CC(C)NC(=S)NC(=O)c1ccc(Cl)cc1Cl | -3% | -12% | 7.9µM* | i | -31%
NC(=S)N/N=C/c1ccc(-c2cc(Cl)c(Cl)cc2Cl)o1 | -20% | 0% | -1% | ? | 20µM*
CCCc1ccc(Oc2cc(Cl)nc(N)n2)cc1 | -19% | -6% | -5% | -7% | -26%
COc1cc(CNCc2cc3cc(C)ccc3nc2-c2ccc(F)cc2)cc(OC)c1OC | 2% | · | · | -5% | ·
C=C1C(=O)[C@]23C[C@H]1CCC2[C@]1(C)CCC[C@@](C)(C(=O)O)C1C[C@@H]3O (some centres not stated) | 3.5µM* | · | · | 6.3µM* | ·
CCOc1ccc(C(=O)NC(=S)Nc2ncccc2C)cc1[N+](=O)[O-] | -11% | -1% | 26% | -11% | -2%
CCc1ccccc1NC(=O)Cn1c(=O)oc2ccccc21 | -13% | 12% | · | -21% | ·
CSc1ccccc1-c1cnc(NC(C)=O)cn1 | -10% | · | · | -3% | ·
CN(C)C(=O)c1cc(CNCc2ccc(C(F)(F)F)cc2)cc(NC(=O)c2ccccn2)c1 | -1% | · | · | i | ·
SMILES | Vaccinia Venus | AmpC detergent | SARS PLP yeast | Vaccinia mCherry | AmpC inh no detg
Cc1ccc(S(=O)(=O)/N=C2\C=C(Nc3ccc(O)cc3)C(=O)c3ccccc32)cc1 | 2.2µM* | · | -1% | 5µM* | -13%
CC1Cc2[nH]c(=S)[nH]c(=O)c2C(C)O1 (configuration not stated) | -4% | · | · | 8% | ·
COc1ccc(-c2nc(-c3ccc(NC(=O)c4ccc(Br)o4)cc3)no2)cc1OC | 32µM* | -2% | -2% | · | 0%
CC1(C)CC(=O)C2=C(C1)OC(N)=C(C#N)C2Cc1ccccc1 (configuration not stated) | · | -3% | -4% | · | 0.32µM*
Cc1csc(C(C)N(C)C(=O)c2cc(NC(=O)C3CCC3)c3c(c2)nc(-c2ccncc2)n3C)n1 (configuration not stated) | -11% | · | · | i | ·
CCCNc1c(NS(=O)(=O)c2ccc(C)c(C)c2)c(=O)oc2ccccc12 | · | 1% | -3% | · | -30%
CCN(CC)CCCN(Cc1cc2cc3c(cc2[nH]c1=O)OCO3)C(=O)Nc1ccccc1OC | -20% | -1% | -1% | -5% | 0.4µM*
CCOc1ccc(-c2cc(C(=O)NCc3cc(C(F)(F)F)cc(C(F)(F)F)c3)[nH]n2)c(C)c1 | -14% | · | · | -14% | ·
Cc1ccccc1C(=O)OC1OC(=O)C(Cl)=C1N1CCOCC1 (configuration not stated) | -14% | 4µM* | -19% | i | 2.8µM*
Cc1ccc(C(=O)Nc2cccc([N+](=O)[O-])c2)cc1S(=O)(=O)Nc1ccc(C(=O)O)cc1 | 0% | 1% | -6% | -11% | -33%
O=[N+]([O-])c1cc(S(=O)(=O)N2CCCCCC2)ccc1F | 14µM* | -2% | -70% | ? | -19%
COc1ccc(CN2CCCC(n3cc(C(=O)N4CCCCC4)nn3)C2)cc1OC (configuration not stated) | 5% | · | · | -8% | ·
CCc1ccc(N2C=C(C(=O)OC)C(c3cccc4ccccc34)C(C#N)=C2N)cc1 (configuration not stated) | -8% | · | · | 6.3µM* | ·
Cc1ccc(CN2CCc3nnc(C(C)NC(=O)c4cc(F)ccc4F)n3CC2)o1 (configuration not stated) | 0% | · | · | i | ·
Cc1nn(CCCC(=O)NCc2ccccc2)c(=O)c2nccn12 | 4% | ? | 3% | 2% | -4%
CC(C)(CNC(=O)c1cnn(-c2nccc(-c3ccccc3F)n2)c1C1CC1)N1CCOCC1 | -15% | · | · | -20% | ·
COc1ccccc1-c1ccnc(-n2ncc(C(=O)NCC3(N4CCOCC4)CCCC3)c2C)n1 | -10% | · | · | -14% | ·
COc1ccc(C)cc1NC(=O)C(Sc1nnc(Nc2ccccc2F)s1)c1ccccc1 (configuration not stated) | -29% | -8% | -4% | -12% | 3.5µM*
NS(=O)(=O)c1ccc(CCNc2ccn3nc(-c4cccc(C(F)(F)F)c4)cc3n2)cc1 | ? | · | · | 8.9µM* | ·
COc1cc(NC(=O)CSc2ccc(-c3ccccn3)nn2)cc(OC)c1 | ? | 4% | -5% | 11µM* | -21%
Cc1ccc(N(CC(=O)N/N=C/c2cccc(Br)c2)S(C)(=O)=O)cc1 | -11% | -12% | -7% | -2% | 14µM*
